Assay results published in paper PMC4552634, “A New Set of Chemical Starting Points with Plasmodium falciparum Transmission-Blocking Potential for Antimalarial Drug Discovery” (PLoS ONE, 2015).
About 3,200 (25%) of roughly 13,000 compounds showed an effect of 50% or more. The list shows a part of the results.

Tested on: P. falciparum stage V gametocytes
Parameters: BacTiter-Glo ATP luminescence viability of purified stage V gametocytes in 384-well plates, per cent inhibition versus DMSO
Conditions: 48 h, 5 µM; inhibitor

Compound	% Inhibition [%]
CCC(=O)Nc1nnc(Cc2ccc(OC)c(OC)c2)s1 [TCMDC-125741]	-62.68
FC(F)(F)c1ccc2[nH]c(-c3ccc(-c4ccc(CN5CCN(c6cnccn6)CC5)cc4)s3)nc2c1.O=C(O)C(F)(F)F [TCMDC-132677]	4.163
Cc1nnsc1C(=O)Nc1cccc(-c2ccc(-c3nc4cc(F)ccc4[nH]3)s2)c1 [TCMDC-137089]	59.58
COc1ccccc1CCNc1nc(C)cc(N[C@@H](Cc2ccccc2)C(=O)Nc2ccccc2)n1 [TCMDC-134804]	36.98
NC1=NCN(OCc2ccc(Cl)c(Cl)c2)C(N)=N1 [TCMDC-131661]	6.901
COc1ccc(CNCCCCCCNCc2ccc(OC)c3ccccc23)c2ccccc12 [TCMDC-137631]	111.4
N#Cc1ccc(NC(=O)Nc2ccc(OC(F)(F)F)cc2)cc1 [TCMDC-123773]	69.14
O=C(/C=C/c1ccc(Cl)cc1)NCCCCCN1CCC(C(=O)Nc2ccc(Cl)cc2)CC1 [TCMDC-136115]	64.6
COc1cc(Nc2nccc(N3CCC(NC(=O)c4cccc(NC(C)=O)c4)C3)n2)cc(OC)c1OC (stereo not drawn) [TCMDC-133622]	-17.51
CC[C@H](C)CNC(=O)c1cncc(-c2cccc(CN3CCC(N4CCCC4)CC3)c2)c1 [TCMDC-134226]	16.8
Cc1ccc(C(=O)NC2CCN(CCNC(=O)Nc3cc(C)nc4ccccc34)CC2)cc1 [TCMDC-136172]	-7.111
CCN1CCN(c2cc(C)c3cc(NC(=O)C=Cc4cccc(OC)c4OC)ccc3n2)CC1 [TCMDC-123803]	-23.17
CCCNCc1ccc(-c2ccc(CN(C(=O)c3nn(-c4ccccc4)nc3C)C3CC3)cc2)nc1 [TCMDC-141550]	42.93
NC(=NCc1ccc(O)cc1)Nc1nc(-c2ccc(OCCCn3ccnc3)cc2)cs1 [TCMDC-138936]	-10.17
Cc1sc2cc(Cl)cc(Cl)c2c1S(=O)(=O)Nc1ccc2nccc(N3CCNCC3)c2c1 [TCMDC-139444]	54.96
C[C@H](Nc1c(Nc2ccc3[nH]ccc3c2)c(=O)c1=O)C1CCCCC1 [TCMDC-138193]	-95.47
CC(=O)Nc1ccc(CN(Cc2ccc(C)cc2)Cc2cccc(Oc3ccccc3)c2)cc1 [TCMDC-140147]	4.246
CCN1CCC(N(Cc2ccc(-c3ccc(Cl)cc3)cc2)C(=O)Cn2c(CCc3cccc(F)c3F)cc(=O)c3ccccc32)CC1 [TCMDC-141358]	109.7
CN1CCN(CCCSc2ccc3c(c2)ncn3-c2cc(OCc3ccccc3C(F)(F)F)c(C(N)=O)s2)CC1 [TCMDC-135408]	12.22
CCCN(CCC)CCCNc1ccc(C(=O)Nc2ccc(C)c(F)c2)cc1[N+](=O)[O-] [TCMDC-125685]	15.23
CCOC(=O)CN(c1ccc(Br)cc1OCCOc1cc(Br)ccc1N(CC(=O)OCC)C(C)C(=O)OCC)C(C)C(=O)OCC (stereo not drawn) [TCMDC-132003]	102

Compound	% Inhibition [%]
COc1ccc(CNc2ncc(-c3ccsc3)c(-c3nccs3)n2)cc1OC [TCMDC-125369]	23.78
CC(=O)Nc1ccc(C(=O)Nc2ccc(-c3csc(-c4nc5ccccc5[nH]4)c3)cc2)cn1 [TCMDC-132393]	4.532
O=C(Nc1ccc(OC2CCN(Cc3ccc(F)cc3)C2)cc1)c1ccco1 (stereo not drawn) [TCMDC-133758]	44.14
CC(=O)Oc1c(C2C=CCCC2)c(OC(C)=O)c2ccccc2c1OC(C)=O (stereo not drawn) [TCMDC-138176]	9.671
CN1CCCCC1CCc1cc(C(=O)Nc2ccc(-c3ccc(O)cc3)cc2)ccc1O (stereo not drawn) [TCMDC-132103]	-69.36
COc1ccccc1NC(=O)CSc1nc2cccnc2n1-c1ccccc1OC [TCMDC-123645]	66.58
O=C(Nc1ccc(C(=O)Oc2ccc(-c3ccccc3)cc2)cc1)N[C@@H](Cc1ccc(O)cc1)C(=O)NC1CCN(Cc2ccc(O)cc2)C1 (stereo partly drawn) [TCMDC-135361]	-42.48
Cc1c(Cc2ccc(C(C)C)cc2)cnc2nc(N)nc(N)c12 [TCMDC-138044]	4.775
CC1(C)C=C(c2ccncc2)c2cc(Cl)ccc2O1 [TCMDC-131771]	-9.955
Cc1ccc(O)cc1Nc1c(C(N)=O)cnc2ccc(-c3cncs3)cc12 [TCMDC-138565]	46.98
O=c1cc(NCCCCNCc2cccc(Cl)c2)[nH]c2ccccc12 [TCMDC-139311]	-48.31
Cc1cc(OCCCNc2nc(NCCc3ccc(O)cc3)nc(N3CCNCC3)n2)c(Cl)c(C)c1Cl [TCMDC-134048]	-28.15
CC(Cc1ccc(NC(=O)c2ccc(CC(C)NCc3ccc(Cl)cc3)cc2)cc1)NCCc1cccc(Cl)c1 (stereo not drawn) [TCMDC-139810]	112.2
Cc1cccc2[nH]cc(C3CCN(CCC4CCN(C(=O)/C=C/c5ccc(Cl)c(Cl)c5)CC4)CC3)c12 [TCMDC-140124]	-19.67
Cc1[nH]c2ccccc2c1C(=O)CSc1nn(-c2ccccc2)c(=S)s1 [TCMDC-124893]	60.68
COc1cc2c(cc1O)[C@@H]1[C@H](O)[C@@H](O)C=C3CCN(C2)[C@H]31 [TCMDC-132036]	63.23
CN(CCc1ccccn1)Cc1ccc(-c2ccc(-c3nc4ccccc4[nH]3)s2)cc1 [TCMDC-136766]	58.81
O=C(CCc1cccc(O)c1)NCC(NCCCNc1cc(=O)c2ccccc2[nH]1)c1cc(Br)cc(Br)c1 (stereo not drawn) [TCMDC-140319]	-27.67
O=C(Nc1cccc(C(F)(F)F)c1)NC1CCN(c2ccnc3ccccc23)CC1 [TCMDC-133586]	-4.951
CCNc1cc(C(=O)N[C@@H](Cc2ccccc2)[C@H](O)CNC(C)CC(C)C)c(F)c(N2CCCCS2(=O)=O)c1 (stereo partly drawn) [TCMDC-135167]	44.92
CCOc1c(CNCCCNc2nc3ccccc3[nH]2)cc(Br)cc1OC [TCMDC-140089]	52.36
